Where a name gives a salt, the structure may show the parent alone.
system: Danio rerio larvae (5 dpf); test: optomotor response to green moving lines, difference vs DMSO (percentage points (treated minus DMSO)); higher = more of the behaviour than the DMSO vehicle control; details: 10 µM; exposure time: 3 h pre-incubation + 3 h imaging
Method: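 5-dpf wild-type zebrafish larvae were imaged in 96-well plates. They were treated with 190 Tocris FDA-approved drugs at 10 µM (1 µl/ml DMSO) for 3 h before and 3 h during imaging at 28.5 °C, 48 larvae per drug. Automated image analysis gave % time moving and optomotor responses. Values are drug group mean minus DMSO vehicle mean (n=844), in percentage points, for 10 behaviours.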

Point of comparison: CN(C)CCc1c[nH]c2ccc(Cn3cncn3)cc12 [Rizatriptan benzoate], “optomotor response to green moving lines” value 3.24. Against it:
- C=C1[C@H](CO)[C@@H](O)C[C@@H]1n1cnc2c(=O)[nH]c(N)nc21 [Entecavir] — lower, 0.498
- CCCCc1nc(Cl)c(CO)n1Cc1ccc(-c2ccccc2-c2nnn[nH]2)cc1 [Losartan potassium] — lower, -0.568
- O=C1CCc2ccc(OCCCCN3CCN(c4cccc(Cl)c4Cl)CC3)cc2N1 [Aripiprazole] — lower, -2.87
- CN1CCN(CCCN2c3ccccc3Sc3ccc(Cl)cc32)CC1 [Prochlorperazine dimaleate] — higher, 3.92
- COc1ccc([C@@H]2Sc3ccccc3N(CCN(C)C)C(=O)[C@@H]2OC(C)=O)cc1 [Diltiazem hydrochloride] — lower, -3.02
- CCCC1O[C@@H]2C[C@H]3[C@@H]4CCC5=CC(=O)C=C[C@]5(C)[C@H]4[C@@H](O)C[C@]3(C)[C@]2(C(=O)CO)O1 (stereo not given in full) [Budesonide] — lower, 0.891
- Nc1nc(Cl)nc2c1ncn2[C@@H]1O[C@H](CO)[C@@H](O)[C@@H]1F [Clofarabine] — higher, 7.3
- CC(=O)Nc1ccc(O)cc1 [Acetaminophen] — higher, 8.32
- CC1(C)O[C@@H]2[C@@H](CO[C@@]3(COS(N)(=O)=O)OC(C)(C)O[C@@H]23)O1 [Topiramate] — lower, -1.84
- OCCN1C[C@H](O)[C@@H](O)[C@H](O)[C@H]1CO [Miglitol] — lower, 2.58
- COc1ccccc1OCC(O)CN1CCN(CC(=O)Nc2c(C)cccc2C)CC1 (stereo not given) [Ranolazine dihydrochloride] — lower, -0.274
- CC(C)CN(C[C@@H](O)[C@H](Cc1ccccc1)NC(=O)O[C@H]1CO[C@H]2OCC[C@H]21)S(=O)(=O)c1ccc(N)cc1 [Darunavir] — lower, 1.64
- CCc1nc(N)nc(N)c1-c1ccc(Cl)cc1 [Pyrimethamine] — higher, 6.72
- Nc1cc(N2CCCCC2)nc(N)[n+]1[O-] [Minoxidil] — lower, -7.05
- COc1cc2ncnc(Nc3ccc(F)c(Cl)c3)c2cc1OCCCN1CCOCC1 [Iressa] — lower, -10.8
- Brc1c(NC2=NCCN2)ccc2nccnc12 — higher, 10.3
- C/C(O)=C(\C#N)C(=O)Nc1ccc(C(F)(F)F)cc1 [Teriflunomide] — lower, -10.8
- O=C(O)c1cc(/N=N/c2ccc(S(=O)(=O)Nc3ccccn3)cc2)ccc1O [Sulfasalazine] — lower, 0.416
- COc1cc2nc(N3CCN(C(=O)c4ccco4)CC3)nc(N)c2cc1OC [Prazosin hydrochloride] — lower, -10.2
- N#Cc1ccc(C(c2ccc(C#N)cc2)n2cncn2)cc1 [Letrozole] — higher, 6.3
- CCOc1nc2cccc(C(=O)O)c2n1Cc1ccc(-c2ccccc2-c2nnn[nH]2)cc1 [Candesartan] — lower, 0.689
- NS(=O)(=O)c1cc2c(cc1Cl)NC(C1CC3C=CC1C3)NS2(=O)=O (stereo not given) [Cyclothiazide] — lower, 0.907
- O=C(O)C[C@H](O)C[C@H](O)/C=C/c1c(C2CC2)nc2ccccc2c1-c1ccc(F)cc1 [Pitavastatin calcium] — higher, 11
- CN(C)CC/C=C1/c2ccccc2COc2ccc(CC(=O)O)cc21 [Olopatadine hydrochloride] — higher, 5.77
- Nc1ncn([C@H]2C[C@H](O)[C@@H](CO)O2)c(=O)n1 [Decitabine] — lower, 0.0025
- CC(C)(C(=O)O)c1ccc(C(O)CCCN2CCC(C(O)(c3ccccc3)c3ccccc3)CC2)cc1 (stereo not given) [Fexofenadine hydrochloride] — higher, 3.69
- Nc1nc2[nH]cc(CCc3ccc(C(=O)N[C@@H](CCC(=O)O)C(=O)O)cc3)c2c(=O)[nH]1 [Pemetrexed] — higher, 8.22
- CC(=O)Oc1cc2c(s1)CCN(C(C(=O)C1CC1)c1ccccc1F)C2 (stereo not given) [Prasugrel] — lower, -2.39
- CCCCNc1cc(C(=O)O)cc(S(N)(=O)=O)c1Oc1ccccc1 [Bumetanide] — higher, 5.17
- CC(C)COCC(CN(Cc1ccccc1)c1ccccc1)N1CCCC1 (stereo not given) [Bepridil hydrochloride] — lower, -2.16
- COc1cccc2c1C(=O)c1c(O)c3c(c(O)c1C2=O)C[C@@](O)(C(=O)CO)C[C@@H]3O[C@H]1C[C@H](N)[C@H](O)[C@H](C)O1 [Doxorubicin hydrochloride] — lower, -8.47
- C[C@]12CCC(=O)C=C1CC[C@@H]1[C@@H]2[C@@H](O)C[C@@]2(C)[C@H]1CC[C@]2(O)C(=O)CO [Hydrocortisone] — higher, 10.5
- Nc1nc2c(ncn2COCCO)c(=O)[nH]1 [Acyclovir] — lower, 0.472
- C[C@]12CC[C@@H]3c4ccc(O)cc4C[C@@H](CCCCCCCCC[S+]([O-])CCCC(F)(F)C(F)(F)F)[C@H]3[C@@H]1CC[C@@H]2O (stereo not given in full) — lower, -7.68
- COCCc1ccc(OCC(O)CNC(C)C)cc1 (stereo not given) [Metoprolol tartrate] — lower, 0.682
- CC(C)[C@H]1CC[C@H](C(=O)N[C@H](Cc2ccccc2)C(=O)O)CC1 [Nateglinide] — higher, 4.02
- CC(=O)NC[C@H]1CN(c2ccc(N3CCOCC3)c(F)c2)C(=O)O1 [Linezolid] — higher, 5.36
- OCCOCCN1CCN(C2=Nc3ccccc3Sc3ccccc32)CC1 [Quetiapine hemifumarate] — higher, 10.3
- CCOc1ccccc1OCCN[C@H](C)Cc1ccc(OC)c(S(N)(=O)=O)c1 [Tamsulosin hydrochloride] — lower, -11.6
